# From PubChem BioAssay (NCI)
# This is part of a sample that, as a whole, favours compounds with a hit. Of some 83,000 tested, about 20% had one in any assay.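 Method: cells in 96-well plates; compound added at one concentration; 48 h incubation; percent growth measured; values under 10 scored active.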 Unmarked numbers belong to inactive results. The source made the active and inactive calls.
# Key:
# Test in all cases: NCI-60 one-dose screen, 48 h (100 = growth as untreated, 0 = no growth, -100 = all killed)
# Settings in all cases: 10 µM unless noted
# HCT-15 colon = tested on: HCT-15 colon
# HT29 colon = tested on: HT29 colon
# SNB-75 CNS = tested on: SNB-75 CNS
# SNB-19 CNS = tested on: SNB-19 CNS
# U251 CNS = tested on: U251 CNS
# PC-3 prostate = tested on: PC-3 prostate
# SK-MEL-5 melanoma = tested on: SK-MEL-5 melanoma
# UACC-62 melanoma = tested on: UACC-62 melanoma
# LOX IMVI melanoma = tested on: LOX IMVI melanoma
# SK-MEL-28 melanoma = tested on: SK-MEL-28 melanoma
SMILES,growth (HCT-15 colon),growth (HT29 colon),growth (SNB-75 CNS),growth (SNB-19 CNS),growth (U251 CNS),growth (PC-3 prostate),growth (SK-MEL-5 melanoma),growth (UACC-62 melanoma),growth (LOX IMVI melanoma),growth (SK-MEL-28 melanoma)
O=C(NNc1nc2cc(F)c(F)cc2n2cccc12)c1ncccn1,28.8%,34.3%,-1.51% (active),25.8%,18.3%,32.4%,-70.7% (active),18.3%,16.1%,25.7%
O=C(Nc1cccc(-c2nc(-c3ccc(NC(=O)c4cccnc4)cc3Cl)no2)c1)Nc1ccc(NC(=O)C2CC2)c(C(F)(F)F)c1,9.01% (active),-26.8% (active),-73.7% (active),-0.276% (active),-48% (active),-65.8% (active),-92.9% (active),-81.9% (active),-93.3% (active),-83.7% (active)
C#CCOc1ccc(/C=N/Nc2nc(-c3cc4cc(Br)cc(Br)c4oc3=O)cs2)cc1,95.2%,104%,90.3%,104%,96.2%,88.1%,98.5%,88.1%,102%,106%
Cc1nc(-c2cc3ccccc3c(N3CCN(C)CC3)n2)cs1,92.1%,96.4%,76.2%,90.1%,96.4%,86.8%,95.4%,90.8%,84.7%,107%
CCOC(=O)/C=c1\sc2n(c1=O)C1C(NN=2)N(CC)C(=O)N1CC (stereo not given),31%,26.4%,52.2%,54.2%,68.9%,55.7%,54%,39%,53.5%,71.9%
COc1cc2c3c(n(CCCNCC4CC4)c(=O)c2cc1OC)-c1cc2c(cc1C3=O)OCO2,-72.2% (active),-70.6% (active),66.8%,42.3%,-95.7% (active),40%,53.2%,45.7%,-77.7% (active),89.7%
CCNC(=O)Oc1ccc(/C(=C(/C)c2ccc(Cl)cc2)c2ccc(OCCN3CCCC3)cc2)cc1,60.5%,19.6%,85.7%,81.6%,60.1%,82.4%,86.3%,98.3%,49.2%,89%
O=C(/C=C/c1cccc(O)c1)c1ccc(O)cc1,49.6%,80.7%,103%,74.9%,43.3%,65.3%,96.9%,80%,32.2%,101%
Cc1cccc(NC(c2cc3cccc4ccc5cccc2c5c43)c2nnnn2C(C)(C)C)c1C (stereo not given),88.7%,82.1%,93.7%,91.1%,95.3%,77.5%,97.4%,62.3%,80.2%,102%
Cn1c2ccc(Br)cc2c2c3c(c4c5cc(F)ccc5oc4c21)C(=O)N(O)C3=O,89.2%,101%,70%,74.3%,79.8%,68%,90.3%,80.2%,61.9%,112%
Clc1ccc(-c2nc3ccc(/C(=N\N=C\c4ccccc4)c4ccccc4)cc3[nH]2)cc1,72%,71.7%,113%,93.8%,88.4%,62.2%,86.7%,88.8%,84.6%,90.6%
CCOC(=O)c1c(Nc2ccccc2)nn2c(-c3ccc(Br)cc3)ccnc12,66.4%,76.7%,65.2%,56.8%,66.3%,80.9%,81.2%,79.3%,56.4%,78.3%
CC(C)Sc1nc(NC2CC2)c(C#N)c(-c2ccccc2)n1,92.4%,91.1%,34.7%,90%,85.1%,92.5%,100%,87.6%,67.9%,98.7%
CCCCSc1nnc(-c2ccc(-c3ccc(Cl)cc3)nc2C)o1,92.6%,97.2%,90.3%,97.8%,104%,91.9%,99.3%,84.1%,101%,99.9%
CC(C)(C)n1nnnc1C(Nc1nccs1)c1cc2cccc3ccc4cccc1c4c32 (stereo not given),93.2%,104%,95.7%,88.8%,89.3%,90.1%,94%,48.8%,96.3%,101%
O=C(NNc1nc2cc(F)c(F)cc2n2cccc12)c1cccnn1,29.1%,29.5%,33.7%,22.6%,14.8%,33.7%,-36.8% (active),10.5%,3.83% (active),27.3%
CCC(=O)Nc1ccc(-c2nc(-c3cccc(O)c3)c(-c3ccnc(Br)c3)[nH]2)cc1,78.6%,51.7%,8.26% (active),58%,47.8%,60.5%,77%,34.6%,59.3%,59.1%
CCN(CC)Cc1c(-c2cccc(OC(F)(F)F)c2)[nH]c2ccc(N3CCCC3)cc2c1=O,90.1%,104%,88.1%,90.6%,99.6%,90.5%,98.3%,82.7%,90.9%,92.2%
Cn1cc(-c2nn3cc(-c4cccnc4)nc3s2)c2cc(F)ccc21,60%,67.1%,86.9%,84.7%,96.8%,79.4%,94.3%,62.2%,85.7%,81.7%
COc1ccc(-c2no[n+]([O-])c2Nc2ccccc2Br)cc1,97.1%,119%,92%,89.5%,95%,76.8%,93.5%,71.6%,95.6%,99.8%
COc1cnc2c(c1)C(=O)c1c-2n(CCCn2ccnc2)c(=O)c2cc(OC)c(OC)cc12,-53.2% (active),-56.1% (active),12.4%,14.9%,-84.8% (active),-54.9% (active),-28.4% (active),-11% (active),-51.5% (active),45.5%
C=CCn1c(SCC(=O)Nc2cccc(C(=O)/C=C/c3ccccc3Cl)c2)nc2ccccc2c1=O,75.4%,75%,70.9%,78.5%,81.8%,82.8%,98.8%,83.4%,79.5%,92.3%
COc1ccc(N)cc1C(=O)Nc1cccc(-c2cc(=O)c3c(OC)c(OC)c(OC)cc3o2)c1,44.7%,56.5%,93.1%,76.6%,49.9%,74.1%,41%,61.2%,44.3%,86.6%
O=C(Cn1cc(CN2C(=O)c3ccc([N+](=O)[O-])cc3C2=O)nn1)Nc1ccc(F)cc1Cl,99.5%,102%,92.6%,97.2%,97.3%,92.6%,101%,92.3%,107%,99.9%
CN1C(=O)N(C)C2Nn3c(s/c(=C\c4ccccn4)c3=O)=NC21 (stereo not given),99.9%,110%,105%,100%,105%,99.1%,102%,90.6%,99.6%,104%
COc1ccc2c(c1)c(-c1nnc(N)nc1-c1cn(C)c3ccccc13)cn2C,87%,96%,42.9%,93.2%,102%,88.8%,97.8%,79%,90.8%,97.3%
